From PubChem
PAFAH1B2 FP inh: blocks human PAF acetylhydrolase 1b catalytic subunit 2; P68402; recombinant PAFAH1B2, FP-rhodamine activity probe, fluorescence polarization; inhibition, % at 3.39 µM; 340,000 compounds, 1.2% hits; AID 492953;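 active means inhibition above the mean of all tested compounds plus 3 SD, cut at about 24% in these data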;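 further: 0% = enzyme with DMSO and 100% = wells lacking PAFAH1B2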
DSG3 Ab inh: blocks pemphigus antibody binding to human desmoglein-3 | AID 588358 | P32926 | DSG3-coupled beads, scFv-anti-DSG3-GFP binding, flow cytometry; hits give low values | binding (percent of control), % at 10 µM | 310,000 compounds, 0.48% hits;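 active means binding more than 3 SD below its plate's average and above zero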;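 further: hits lower antibody fragment binding to DSG3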
PAFAH2 inh: inhibitors of human PAFAH2. Q99487. recombinant PAFAH2, FP-rhodamine activity probe, fluorescence polarization. inhibition, % at 3.39 µM. 340,000 compounds, 0.99% hits. AID 492956;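 active means inhibition above the mean over all tested compounds plus 3 SD, cut at about 30% in these data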;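 further: inhibitors block probe labeling of enzyme so polarization drops; 0% = enzyme with DMSO and 100% = wells lacking PAFAH2 protein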
PfM18AAP inh-1: blocks P. falciparum M18 aspartyl aminopeptidase. recombinant PfM18AAP, H-Glu-NHMec fluorogenic cleavage. inhibition, % at 7.35 µM. 290,000 compounds, 1.2% hits. AID 1822;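 active means inhibition above the campaign mean inhibition over all tested compounds plus 3 SD, cut at about 28% in these data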;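 further: 0% = plate median of test compound wells and 100% = 2 mM ZnCl2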
pPAFAH inh: inhibitors of human plasma PAF acetylhydrolase (pPAFAH). Q13093. recombinant pPAFAH, FP-rhodamine probe fluorescence polarization. inhibition, % at 3.39 µM. 330,000 compounds, 1.5% hits. AID 463082;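 active means inhibition above the mean inhibition across the screen plus 3 SD, cut at about 25% in these data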;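 further: inhibitors block binding of the rhodamine activity-based probe so polarization drops; 0% = enzyme with DMSO and 100% = wells lacking pPAFAH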
PAFAH1B3 inh: blocks human PAF acetylhydrolase 1B catalytic subunit 3; recombinant PAFAH1B3, FP-rhodamine probe, fluorescence polarization; inhibition, % at 3.39 µM; 340,000 compounds, 0.28% hits; AID 492972;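 active means inhibition above the screen-wide average of all tested compounds plus 3 SD, cut at about 25% in these data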;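 further: 0% = enzyme with DMSO only and 100% = wells lacking PAFAH1B3 protein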
PfM18AAP inh-2: confirmation of Plasmodium falciparum M18 aspartyl aminopeptidase inhibitors | shares compounds with PfM18AAP inh-1 | recombinant PfM18AAP, H-Glu-NHMec fluorogenic cleavage | inhibition, % at 7.35 µM | 2,400 compounds, 28% hits | AID 2170;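 active means mean inhibition over replicate wells above the hit cutoff set for the earlier primary screen, cut at about 29% in these data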;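 further: 0% = median of test compound wells and 100% = 2 mM ZnCl2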
CTSL1 counter: counter-screen for PFM18AAP inhibitors: confirmation of human cathepsin L inhibitors; inhibition, % at 5.96 µM; 2,400 tested, under 10 active; purified cathepsin L1, Z-Leu-Arg-MCA fluorescence; AID 2178; shares compounds with PfM18AAP inh-1;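 active means average inhibition across replicates above the hit cutoff set in the earlier primary screen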;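 further: 0% = median of test compound wells and 100% = Z-Phe-Ala-diazomethylketone 1 µM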
Target sequence (P07711 whole entry, looked up): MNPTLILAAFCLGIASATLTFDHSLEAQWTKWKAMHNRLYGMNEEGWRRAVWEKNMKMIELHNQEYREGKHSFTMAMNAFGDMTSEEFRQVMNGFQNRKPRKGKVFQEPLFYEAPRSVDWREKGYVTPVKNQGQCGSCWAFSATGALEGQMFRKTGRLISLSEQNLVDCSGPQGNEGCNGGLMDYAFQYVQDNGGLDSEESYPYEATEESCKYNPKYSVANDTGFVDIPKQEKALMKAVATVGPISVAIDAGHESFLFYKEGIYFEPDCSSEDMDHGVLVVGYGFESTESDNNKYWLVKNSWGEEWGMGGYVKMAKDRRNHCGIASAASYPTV
The depositor's hits bear a star; nt = no result shown. Hits are enriched below; roughly 3.8% of the tested compounds scored in any of these assays.

SMILES	PAFAH1B2 FP inh	DSG3 Ab inh	PAFAH2 inh	PfM18AAP inh-1	pPAFAH inh	PAFAH1B3 inh	PfM18AAP inh-2	CTSL1 counter
Cc1c(-c2ccccc2)sc(N)c1C(=O)N1CCOCC1	3	102	-2	36*	5	7	-17	-1
CCOC(=O)N1CCN(S(=O)(=O)c2ccc(C(=O)N(CCN(CC)CC)c3nc4c(C)cccc4s3)cc2)CC1	-1	111	-4	-6	-1	10	nt	nt
CCCCCCn1c(SCC(=O)OC)nc2c1c(=O)[nH]c(=O)n2C	5	96	1	48*	5	-2	23	-5
Cc1cc(=O)[nH]c(SC(C)C(=O)Nc2cccc3ccccc23)n1 (centres undefined)	-1	94	12	-7	4	-10	nt	nt
NC(=O)C(=CNc1nc(-c2ccc(Cl)c(Cl)c2)cs1)C(N)=O	nt	nt	nt	69*	nt	nt	53*	-2
COc1ccccc1-n1cc(-c2ccc([N+](=O)[O-])cc2)[nH]c1=S	4	nt	-6	32*	3	-5	22	-1
CCC(=O)Nc1ccc(N2CCN(C(=O)c3ccccc3C)CC2)cc1	-6	97	-2	2	6	-1	nt	nt
CC/C(=N\Nc1ccnc2cc(Cl)ccc12)c1ccc(O)cc1	7	nt	-3	34*	6	9	-27	2
O=C1NC(=O)/C(=C/c2ccccc2OCc2ccccc2)S1	16	97	5	0	3	10	nt	nt
COc1cccc(C(=S)N2CCCC2)c1OC	1	90	1	39*	2	2	-19	-2
COc1ccccc1OC(=O)CCc1nc2ccccc2s1	7	102	11	38*	3	13	-9	-1
O=C(O)c1cccc(N2C(=O)CCC2=O)c1	nt	nt	nt	1	nt	nt	nt	nt
NNc1nc(-c2ccccc2)nc2sc3c(c12)CCCC3	-2	95	5	32*	-3	1	10	1
CCOC(=O)C(C)Sc1nc2c(c(=O)[nH]c(=O)n2C)n1C/C=C(/C)Cl (centres undefined)	7	100	2	37*	1	0	3	3
O=C(NCCc1ccc(Cl)cc1)c1cccc(S(=O)(=O)N2CCCC2)c1	nt	98	nt	nt	nt	nt	nt	nt
NC(=O)N/N=C/c1c(O)ccc2oc3c(c12)CCCC3	6	100	1	26	10	18	nt	nt
O=C(Cn1sc2ccccc2c1=O)Nc1ccc(Cl)cc1	nt	72*	nt	nt	nt	nt	nt	nt
CCN1/C(=C\C(=S)Nc2ccccc2)Sc2ccccc21	2	93	9	41*	0	7	15	2
O=[N+]([O-])c1cccc(C2CC(c3ccccc3)=NN2c2ccccc2)c1 (centres undefined)	1	98	4	10	7	9	nt	nt
CC1(C(=O)Nc2c(F)c(F)c(F)c(F)c2F)CC1(Br)Br (centres undefined)	5	nt	-3	-11	0	5	nt	nt
N#CCC(=O)Nc1ccc(C(=O)NCCC(c2ccccc2)c2ccccc2)cc1	-7	103	-13	3	34*	-9	nt	nt
O=C(c1ccc(Br)c([N+](=O)[O-])c1)N1CCN(Cc2ccccc2)CC1	2	102	-9	-1	4	7	nt	nt
Cc1cccc(C(=O)NNC(=O)C2CCCCC2)c1O	nt	102	nt	nt	nt	nt	nt	nt
Cc1cccc(C)c1N1C(=O)CC(Sc2ccccc2N)C1=O (centres undefined)	nt	100	nt	nt	nt	nt	nt	nt
CCOC(=O)c1c(NC(C)=O)sc2c1CCC(C=O)=C2Sc1ccccc1	-23	99	6	40*	4	-2	-21	1
O=C(CNC(=O)C1CCCCC1)OCC(=O)c1ccc(Cl)s1	2	99	1	1	6	10	nt	nt
COC(=O)CN(n1cnnc1)S(=O)(=O)c1ccccc1Cl	-6	105	-9	87*	-2	5	77*	-5
COc1cccc(N/C=C(\C#N)c2ccc(OCCCF)cc2)c1	2	73*	13	3	12	4	nt	nt
